# Screening results (PubChem BioAssay)
# PAFAH1B2 FP inh – PAFAH1B2 (human) inhibition | recombinant PAFAH1B2, FP-rhodamine activity probe, fluorescence polarization | inhibition, % at 3.39 µM | 340,000 tested, 1.2% active | AID 492953;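 active means inhibition above the mean of all tested compounds plus 3 SD, cut at about 24% in these data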
# pPAFAH FP inh – pPAFAH (human) enzyme inhibition; recombinant pPAFAH, FP-rhodamine probe fluorescence polarization; inhibition, % at 3.39 µM; 330,000 tested, 1.5% active; AID 463082;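 active means inhibition above the mean inhibition across the screen plus 3 SD, cut at about 25% in these data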;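 further: inhibitors block binding of the rhodamine activity-based probe so polarization drops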
# PKA-R1A act – activators of PKA-R1A complex; 340,000 tested, 0.083% active; P00514+P68181; PKA-R1A dissociation, Cy5-IP20 fluorescence polarization; scaled: DMSO 0%, 113 µM cGMP 100%; activation, % at 11.4 µM;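 active means percent activation above the mean of all tested compounds plus 3 SD, cut at about 19% in these data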;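 further: higher means more PKAc released from R1A so a rise in polarization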
# PAFAH2 inh – PAFAH2 (human) inhibition. Q99487. 340,000 tested, 0.99% active. inhibition, % at 3.39 µM. recombinant PAFAH2, FP-rhodamine activity probe, fluorescence polarization. AID 492956;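 active means inhibition above the mean over all tested compounds plus 3 SD, cut at about 30% in these data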;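 further: inhibitors block probe labeling of enzyme so polarization drops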
# PAFAH1B3 FP inh – blocks human PAF acetylhydrolase 1B catalytic subunit 3 | recombinant PAFAH1B3, FP-rhodamine probe, fluorescence polarization | Q15102 | AID 492972 | 340,000 tested, 0.28% active | inhibition, % at 3.39 µM;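 active means inhibition above the screen-wide average of all tested compounds plus 3 SD, cut at about 25% in these data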
# PKA-R2B act – PKA-R2B complex activation. P22694+P31323. PKA-R2B holoenzyme dissociation, Cy5-IP20 fluorescence polarization; R2B truncated from residue 108, S112A mutant; 0% DMSO only, 100% 113 µM cGMP. activation, % at 11.4 µM. 340,000 tested, 0.079% active;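 active means activation above a cutoff set at the mean over all compounds plus 3 SD, cut at about 18% in these data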;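 further: higher means more holoenzyme dissociation and a rise in polarization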
# Target sequence (P31323 whole entry, looked up, other chains not shown, the tested form may be a part): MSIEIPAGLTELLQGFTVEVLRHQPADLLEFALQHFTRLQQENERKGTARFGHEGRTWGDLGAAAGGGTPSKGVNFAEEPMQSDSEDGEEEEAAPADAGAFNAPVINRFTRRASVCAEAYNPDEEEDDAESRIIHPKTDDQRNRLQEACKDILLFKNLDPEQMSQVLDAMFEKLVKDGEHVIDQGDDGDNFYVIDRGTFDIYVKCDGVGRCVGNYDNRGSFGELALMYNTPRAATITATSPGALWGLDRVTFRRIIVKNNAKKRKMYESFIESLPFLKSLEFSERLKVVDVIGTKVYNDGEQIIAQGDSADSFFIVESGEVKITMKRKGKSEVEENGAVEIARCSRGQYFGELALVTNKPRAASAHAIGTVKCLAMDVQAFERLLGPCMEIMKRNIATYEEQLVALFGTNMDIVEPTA
# Hits are given with their value; – = inactive; · = not tested or not shown. An excerpt weighted towards active compounds, which were near 2.6% of everything screened.
SMILES,PAFAH1B2 FP inh,pPAFAH FP inh,PKA-R1A act,PAFAH2 inh,PAFAH1B3 FP inh,PKA-R2B act
Oc1cc(NCc2ccc(F)cc2)cc2cccnc12,–,–,–,–,–,–
Cc1nnc(NC(=O)c2cc(-c3ccco3)nc3ccccc23)s1,–,27,–,–,–,–
Cn1c(=O)[nH]c(=O)c2c1nc(SCC(N)=O)n2Cc1cccc(Br)c1,–,–,–,–,–,–
CSc1ccc(C2Nc3cccc4cccc(c34)N2)cc1,–,–,–,–,–,–
Cc1ccc(CNC(=O)/C=C/c2ccc(S(=O)(=O)NCc3ccco3)cc2)cc1,–,–,–,–,–,–
CCc1ccc2nc(N(CCN(C)C)C(=O)c3ccc4ncsc4c3)sc2c1,–,–,–,–,–,–
Cc1c(C(=O)NNC(=S)Nc2ccc(S(N)(=O)=O)cc2)oc2ccccc12,–,28,–,–,–,–
O=C(N/N=C/c1ccncc1)c1cc([N+](=O)[O-])cc([N+](=O)[O-])c1O,–,32,–,–,–,–
CNC(=O)CSc1nc2cc(S(=O)(=O)Nc3ccc(OC)cc3)ccc2o1,–,27,–,–,–,–
CNC(=O)C[C@@H]1C(=O)N(c2ccc(OC)cc2)CC1(C)C,·,·,–,·,·,–
COc1cccc(-n2sc3c(c2=S)-c2cc(OC)ccc2NC3(C)C)c1,–,–,–,–,–,–
Clc1ccc(C2Nc3cccc4cccc(c34)N2)cc1,–,–,–,–,–,–
Oc1ccc(NCc2ccccc2OCc2ccccc2)cc1,–,26.5,–,–,–,–
COc1cccc(N=c2oc3cc(O)ccc3cc2C(=O)NCC2CCCO2)c1 (stereo not drawn),–,25,–,–,–,–
CCC(C)(C)C1CCC2(CC1)NC(=O)N(CC(=O)NCCc1ccc(OC)c(OC)c1)C2=O (stereo not drawn),25.4,–,–,–,–,–
CN1C(C)(C)c2ccccc2OS1(=O)=O,–,–,–,–,–,–
Cc1ccc(CCNC(=O)C2CCC(=O)N(Cc3ccccc3F)C2)o1 (stereo not drawn),–,–,–,–,–,–
O=C(COC(=O)Cc1ccsc1)NNC(=O)c1ccccc1,–,26.1,–,–,–,–
NNC(=O)c1nn(-c2ccccc2)cc1O,·,30.6,·,·,·,·
O=C(Nc1ccc(-c2csc(Nc3ccccc3)n2)cc1)c1cccc(C(F)(F)F)c1,–,–,–,–,–,–
COc1ccc(/C=C2\SC(=O)N(CCCC(=O)Nc3cc(Cl)ccc3C(=O)O)C2=O)cc1,38,–,–,–,–,–
Cc1ccc(S(=O)(=O)NCC(=O)N(CC(=O)NCc2ccco2)C2CCCC2)cc1,–,–,–,–,–,–
COc1ccc(NS(=O)(=O)c2ccc(N3CCCC3)c(NC(=S)Nc3cccc(S(=O)(=O)N(C)C)c3)c2)cc1,·,33.0,·,·,·,·
Cc1ccc2c(C)c(C(=O)Nc3cccnc3)oc2c1C,–,·,–,–,–,–
O=C(NCc1ccccc1CN1CCCC1)c1cc2cc(Cl)ccc2o1,–,–,–,–,–,–
SMILES,PAFAH1B2 FP inh,pPAFAH FP inh,PKA-R1A act,PAFAH2 inh,PAFAH1B3 FP inh,PKA-R2B act
Cc1c(C(=O)NNC(=S)NCc2ccc(Cl)cc2)oc2ccccc12,–,–,–,–,–,–
Cc1ccc(CCNC(=O)C2CCCN(S(=O)(=O)c3c(C)noc3/C=C/N(C)C)C2)cc1 (stereo not drawn),36.2,–,–,–,–,–
CC1CC(NC(=O)/C=C/C(=O)O)CC(C)(C)C1 (stereo not drawn),24,–,–,–,–,–
CC1(c2ccc3ccccc3c2)NC(=O)N(CC(=O)Nc2cccc(S(=O)(=O)N3CCOCC3)c2)C1=O (stereo not drawn),–,33,–,–,–,–
CCC(=O)Nc1cccc(C(=O)OCC(=O)c2ccccc2Cl)c1,–,–,–,40.9,–,–
CC(=O)Nc1cccc(C(=O)Nc2cc(C(F)(F)F)ccc2-n2cncn2)c1,·,·,–,·,·,–
COc1ccc(NS(=O)(=O)c2cccc(NC(=O)C34CCC(CC3)C4)c2)cc1,–,26.0,–,–,–,–
COc1ccc(NC(=O)NNC(=O)c2cc3ccccc3cc2O)cc1,–,–,–,–,–,–
Cc1ccc(S(=O)(=O)N2CCC(=O)N(CCOCc3cccc(Cl)c3)CC2)cc1,–,–,–,–,–,–
Cc1ccc(S(=O)(=O)N[C@H](C(=O)OCC(=O)NC(=O)Nc2ccc3c(c2)OCCO3)C(C)C)cc1,–,–,–,–,–,–
C=CCn1c(SCc2ccc(F)cc2)nc2c1c(=O)[nH]c(=O)n2C,–,–,–,–,–,–
C=CCn1c(SCC(=O)c2ccc(O)c(O)c2)nnc1-c1cccc(OC)c1,–,28,–,–,–,–
Cc1ccc(S(=O)(=O)N(C)C[C@@H]2OCc3cnnn3CCCC(=O)N([C@H](C)CO)C[C@@H]2C)cc1,·,·,–,·,·,–
C=CCn1c(SCC(=O)c2cccs2)nnc1-c1cccc(OC)c1,–,–,–,–,–,–
NCCCC[C@H]1NC(=O)[C@H](CCC(=O)O)NC(=O)c2cc([N+](=O)[O-])cc(I)c2OCC[C@@H](C(N)=O)NC1=O,·,32.8,·,·,·,·
CCCC[C@@H]1CNC(=O)C(=O)N1CCc1cccc2ccccc12,·,–,·,·,·,·
Cc1cc(C(=O)NNC(=O)/C=C/c2ccc(F)cc2)c(C)o1,–,–,–,–,–,–
O=C1C(c2ccccc2)NC(=S)N1C1CCCCC1 (stereo not drawn),36,–,–,–,–,–
O=C(O)c1ccc(NS(=O)(=O)c2ccc3c(c2)C2C=CCC2C(c2ccccc2F)N3)cc1 (stereo not drawn),–,·,–,41,42,–
CCN(CC)C(=O)CSc1nc(O)cc(=O)n1C,–,–,–,–,–,–
O=C(COC(=O)CCc1c[nH]c(=O)[nH]1)Nc1ccccc1,–,–,–,33.8,–,–
CCN(c1ccc(NC(=O)c2ccc(Cl)nc2)cc1)C(C)C,–,–,–,–,–,–
COc1ccc(NS(=O)(=O)c2cc(NC(=O)c3ccc(C)s3)ccc2N2CCOCC2)cc1,–,27,–,–,–,–
NC(=O)c1ccsc1NC(=O)c1ccc([N+](=O)[O-])o1,–,35.7,–,35.7,–,–
O=C(Nc1nc2ccc(S(=O)(=O)N3CCCCC3)cc2s1)c1ccncc1,30,–,–,–,–,–
Cc1ccc(O)c(N=Cc2cc(Cc3ccccc3)cc([N+](=O)[O-])c2O)c1,34,·,–,–,–,–
CCC(C)(C)C1CCC2(CC1)NC(=O)N(CC(=O)NCCOc1ccccc1)C2=O (stereo not drawn),28.5,–,–,–,–,–
